Laboratory results taken from PubChem BioAssay AID2315 (National Center for Advancing Translational Sciences (NCATS), 2010).
“And” between values parts separate entries of the source, which are not always exact repeats. Equal values may be shown once. Out of some 290,000 compounds screened, about 27,000 (9.3%) were called active. Cut-off read from the data, not from the text of the source: active = inhibition mostly above about 28% (no sharp cut-off); inactive = mostly below about 43%. For the sample, actives were picked, then their nearest neighbours and some compounds at random.

Assay: A qHTS for Small Molecule Inhibitors of Shiga Toxin; note: 0% is about no effect
Conditions: Vero cells, Shiga toxin protein synthesis inhibition reporter; at 38.7 µM, active compounds read high

| SMILES | inhibition |
| --- | --- |
| Cc1ccc(NC(=O)NC(=O)N(C2CCCCC2)S(=O)(=O)c2ccccc2)cc1 | 0% (active) |
| Cc1ccc(O)c(/C=N/NC(=O)COc2ccc3c(C)cc(=O)oc3c2)c1 | 4.79% (inactive) |
| Cc1c(C(=O)NCC2CCCO2)sc2nc(-c3ccccc3)cn12 (stereo not given) | 93% (active) |
| CC(=O)Nc1ccc(NC(=O)C2CCCN2S(=O)(=O)c2cccc(C(F)(F)F)c2)cc1 (stereo not given) | -1.36% (inactive) |
| Cc1cccc(C2c3[nH]c4ccccc4c3CCN2C(=O)c2cc(-c3cccn3C)n[nH]2)n1 (stereo not given) | -3.12% (inactive) |
| O=C(c1cc(COc2cccc(C(F)(F)F)c2)on1)N1CCSCC1 | 26.5% (inactive) |
| O=S(=O)(/N=C(/Nc1ccccn1)c1ccccc1)c1ccc(Cl)cc1 | 14.8% (inactive) |
| Cc1ccc(C(=O)Cn2cccn2)cc1 | 5.48% (inactive) |
| COc1ccc(-c2nc3ccccc3n2CCC(C)C)cc1OC | -2.89% (inactive) |
| O=C(CCc1ccccc1)Nc1ncc([N+](=O)[O-])s1 | 85.8% (active) |
| Cc1cc(OCc2ccc(C(=O)Nc3ccc(C(=O)O)cc3)o2)ccc1Cl | 2.97% (inactive) |
| COc1ccc(-c2nnc(SC(=O)N3c4ccccc4Sc4ccccc43)o2)cc1 | 18.6% (inactive) |
| CCOC(=O)c1ccc(NC(=O)CCn2c(=O)oc3ccccc32)cc1 | -8.48% (inactive) |
| CC(NC(=O)COc1cccnc1[N+](=O)[O-])c1ccc(Cl)cc1Cl (stereo not given) | -9.36% (inactive) |
| COc1ccc(N2CCC(N3CCN(C)C(CCO)C3)CC2)cc1 (stereo not given) | 0.592% (inactive) |
| O=C(Nc1cccc(F)c1)NC1CCCCCCC1 | 159% (active) |
| O=S1(=O)CCOC[C@H](CC2CCCCC2)N1Cc1ccc(F)cc1 | 19.8% (active) |
| CC(=O)Oc1cccc(N2C(=O)C3CC=C(Cl)CC3C2=O)c1 (stereo not given) | -2.36% (inactive) |
| CCCn1c(=N)n(CC(=O)c2ccc(Cl)c(Cl)c2)c2ccccc21 | -3.46% (inactive) |
| CCOc1ccc(C(=O)Nc2ccc(S(=O)(=O)NCC3CCCO3)cc2)cc1OCC (stereo not given) | 12.5% (inactive) |
| CCn1c(SCc2cccc(C(=O)O)c2)nnc1-c1ccc(Cl)cc1 | 7.08% (inactive) |
| O=C(c1cnc(Cl)c(Cl)c1)N1CCN(S(=O)(=O)c2ccc(F)cc2)CC1 | 1.5% (inactive) |
| COC(=O)c1cnc(Nc2cc(C)ccc2OC)c2ccccc12 | -8.41% (inactive) |
| COc1ccc(OC)c(S(=O)(=O)N(C)CC(=O)N2CCN(c3ccccc3)CC2)c1 | -6.69% (inactive) |

| SMILES | inhibition |
| --- | --- |
| CCOC(=O)c1c(-c2ccccc2)oc2ccc(OCC(N)=O)cc12 | -3.18% (inactive) |
| COc1ccc(-c2cc(C(=O)NC(C(=O)O)C(C)C)c(C)o2)cc1OC (stereo not given) | 46.9% (inactive) |
| O=C(CCC1CCN(C(=O)c2cccc(Cl)c2F)CC1)Nc1ccccc1 | -32% (inactive) |
| Cc1ccc(/C=N/NC(=O)CSc2nc3ccccc3o2)cc1 | 83.9% (active) |
| O=C(Oc1ccc2c(c1)CCC2)N1CCOCC1 | 97.3% (active) |
| O=C(Nc1cccnc1)c1ccc2c(c1)OCO2 | 33% (active) |
| Cc1ccnc(Nc2nc3ccccc3s2)n1 | 76.8% (active) |
| COc1ccc(-c2csc3ncnc(N4CCN(S(=O)(=O)c5ccccc5C#N)CC4)c23)cc1 | -3.69% (inactive) |
| CCCCNC(=S)NNC(=O)c1cc(C)on1 | 6.4% (inactive) |
| CCN(CC(=O)Nc1ccc(C)c(S(=O)(=O)N(C)C)c1)Cc1ccccc1 | 12.4% (inactive) |
| COc1ccc(CCNC(=O)C2CCCN(S(=O)(=O)c3ccc(OC)cc3)C2)cc1 (stereo not given) | 2.44% (inactive) |
| CCCOc1ccc(-c2c(C(=O)N/N=C/c3ccco3)nnn2-c2nonc2N)cc1 | -3.97% (inactive) |
| CCN(C(=O)CN1C(=O)/C(=C/c2ccc(F)cc2)SC1=S)C1CCS(=O)(=O)C1 (stereo not given) | -8.73% (inactive) |
| O=C(CSC(=S)N1CCOCC1)c1cc(Br)cc(Br)c1O | -11.8% (inactive) |
| CC(OC(=O)CN1C(=O)COc2ccccc21)C(=O)NCc1ccc(F)cc1 (stereo not given) | -12.1% (inactive) |
| Cc1c(C)c(C)c(S(=O)(=O)N2CCC3(CC2)OCCO3)c(C)c1C | -4.05% (inactive) |
| Cc1ccc(S(=O)(=O)NCc2ccc(C(=O)NC3CCC(C)CC3)cc2)cc1 (stereo not given) | -2.09% (inactive) |
| CN(Cc1ccccc1Cl)C(=O)C1CCC(=O)N(CCc2cccc(F)c2)C1 (stereo not given) | 2.46% (inactive) |
| COC(=O)c1ccc(S(=O)(=O)N2CCc3ccccc3C2)cc1 | -1.69% (inactive) |
| Cc1ccc2nc(N(CCN(C)C)C(=O)C3=COCCO3)sc2c1 | 6.59% (inactive) |
| Cn1cncc1COC(=O)c1ccc(Cl)cc1 | 0.74% (inactive) |
| CN(Cc1ccccc1)C(=O)c1cccc(C(=O)N(C)Cc2ccccc2)c1 | -2.11% (inactive) |
| O=C(Nc1ccccc1N1CCN(C(=O)c2ccccc2)CC1)c1ccc2c(c1)OCO2 | -7.26% (inactive) |
| CC(=O)NCC(=O)N1CCC(n2nccc2NC(=O)CCCc2ccccc2)CC1 | 30.2% (inactive) |

| SMILES | inhibition |
| --- | --- |
| O=C(CCn1nnnc1CN1CCOCC1)N1CCC(c2ccccc2Cl)C1 (stereo not given) | 11% (inactive) |
| Cc1ccccc1CN1CCNC(=O)C1CC(=O)NCCC1=CCCCC1 (stereo not given) | -8.04% (inactive) |
| CN(C)CCn1c(=S)[nH]c2ccc(Cl)cc2c1=O | -8.18% (inactive) |
| COc1ccc(-c2csc(NC(=O)COC(=O)c3ccc(Br)o3)n2)cc1 | 92.3% (active) |
| O=C(NC(=O)c1ccccc1)Nc1ccccc1O | 105% (active) |
| Oc1ccccc1C1=NN(c2ccccc2)C(c2ccccc2)C1 (stereo not given) | 55.6% (active) |
| CC(=O)Nc1ccc(S(=O)(=O)N(C)c2nc3ccccc3nc2Cl)cc1 | 21.4% (inactive) |
| O=C(Cc1cccs1)Nc1nnc(C2CC2)s1 | 18.3% (inactive) |
| COC(=O)c1ccc(NC(=O)Nc2ccc(C)cc2)cc1 | 46% (active) |
| COc1ccc(C(CNC(=O)COc2ccc([N+](=O)[O-])cc2)N2CCCCC2)cc1 (stereo not given) | -4.67% (inactive) |
| CC(C)c1ccc(S(=O)(=O)N2CCC3(CC2)OCCO3)cc1 | -8.25% (inactive) |
| COc1ccc(CN2CCN(C(=O)CCC(=O)Nc3nnc(C(C)C)s3)CC2)cc1F | -3.9% (inactive) |
| COC(=O)c1ccccc1SC1CC(=O)N(c2cccc(C)c2)C1=O (stereo not given) | 25.9% (inactive) |
| CCn1c(SCC(=O)Nc2ccc(S(=O)(=O)Nc3onc(C)c3C)cc2)nnc1-c1ccccc1 | -13.6% (inactive) |
| CCCCc1ccc(NC(=O)NCc2cccnc2)cc1 | 6.04% (inactive) |
| COc1ccc(/C=C/C(=O)Nc2cccnc2)cc1OC | 51.8% (active) |
| O=C(Cn1ccc2cc(S(=O)(=O)N3CCCC3)ccc21)NCc1ccccc1 | -6.39% (inactive) |
| NNC(=O)c1ccc(Cl)cc1Cl | 16.2% (inactive) |
| C=CCNC(=O)c1cc(-c2ccccc2O)on1 | 98.8% (active) |
| O=C1Nc2ccccc2/C1=C/c1ccnc2ccccc12 | 19.4% (inactive) |
| CCN1CCC(=NNC(=O)c2ccc(C)c([N+](=O)[O-])c2)CC1 | 14.2% (inactive) |
| COC(=O)c1cccc(N(C(=O)c2ccco2)C(C(=O)NC2CCCC2)c2ccco2)c1 (stereo not given) | -1.98% (inactive) |
| O=C(O)C1=NN(c2c(F)c(F)cc(F)c2F)C(=O)CC1 | -10.3% (inactive) |
| Cc1n[nH]c(=O)n1-c1ccc(Oc2ccccc2)cc1 | 32% (active) |

| SMILES | inhibition |
| --- | --- |
| Cc1cc(=O)oc2c3c(cc(OCC(=O)N[C@H](C(=O)O)c4ccccc4)c12)OC(C)(C)CC3 | 9.9% (inactive) |
| NC(=NC(=O)c1ccccc1)N1CCOCC1 | -9.05% (inactive) |
| COc1ccc(N(CC(=O)NCc2ccc(F)cc2)C(=O)CCC(=O)Nc2nccs2)cc1 | -15.4% (inactive) |
| Cc1ccc(S(=O)(=O)NCCSC(C)(C)C)cc1 | -15.2% (inactive) |
| CCOc1ccc(C(C(=O)NC2CCCC2)N(C(=O)c2snc(C(N)=O)c2N)C2CCCC2)cc1 (stereo not given) | 12.4% (inactive) |
| CCN(CC)Cc1cc(C(C)=O)ccc1O | -16.1% (inactive) |
| COc1ccc(NC(=O)[C@H](NC(=O)[C@@H]2Cc3ccccc3CN2)c2ccccc2)cc1 | -2.7% (inactive) |
| COc1cccc(Cn2cc(/C=N/NC(=O)c3cc(O)cc(O)c3)c3ccccc32)c1 | -3.1% (inactive) |
| Cn1cc(CCC(=O)NC2CC2)c2ccccc21 | 11.7% (inactive) |
| Nc1ccc(S(=O)(=O)Nc2nccc(/C=C/c3ccc(Br)s3)n2)cc1 | 2.79% (inactive) |
| O=C(O)CCCc1ccccc1 | -13.8% (inactive) and 15.3% (inactive) |
| O=C(NCc1ccco1)C(c1ccncc1)N(C(=O)Cn1nnc2ccccc21)c1ccccc1 (stereo not given) | -3.36% (inactive) |
| FC(F)(F)C1CCCN(c2nsc3ccccc23)C1 (stereo not given) | -5.61% (inactive) |
| Cc1cc(Br)ccc1NC(=S)NC1CCCC1 | 35.4% (inactive) |
| Cc1cccc(OCCC(=O)Nc2ccccc2C(N)=O)c1 | 5.43% (inactive) |
| Cc1ccccc1OCC(=O)Nc1ccc(S(=O)(=O)N2CCOCC2)cc1 | -7.1% (inactive) |
| Cc1c(Cl)cnc(NC(=O)COC(=O)c2ccc(S(=O)(=O)NCc3ccco3)cc2)c1Cl | -13.9% (inactive) |
| Cc1onc(-c2ccccc2Cl)c1C(=O)NCCn1ccc2ccccc21 | -2.64% (inactive) |
| C=CCN1CN(S(=O)(=O)c2ccc(OC)cc2)c2nc3ccccc3nc21 | 8.86% (inactive) |
| CCCCN1C(=O)/C(=C2/Sc3ccc(Cl)cc3N2CC)SC1=S | 1.9% (inactive) |
| COc1ccc(N(CC(=O)NC(C)(C)C)C(=O)c2ccco2)cc1 | -10.7% (inactive) |
| O=C1c2ccccc2C(Nc2ccc3c(c2)OCCO3)N1Cc1ccco1 (stereo not given) | 75.3% (active) |
| Cn1nnc2cc(C(=O)NCCC3=CCCCC3)ccc21 | 64.2% (active) |
